From PubChem BioAssay (EPA / NIEHS)
Several values for one entry are separate records, joined by “and”; a condition that tells them apart may be missing. Equal values may be shown once. Records with an inconclusive call do not appear. More than one record can exist for a structure, and the calls need not agree. Activity calls are given as the source filed them. Rule for the calls, unless noted: active = hit-call score of the fitted dose curve at least 0.9, where 1 is the maximum; inconclusive = response in the unintended direction; inactive = score below 0.9.

Key:
[1] = target: Bile acid receptor (Homo sapiens) (UniProt Q96RI1); test: OT_FXR_FXRSRC1_0480: Odyssey Thera (OT) 8-hour HEK293T Protein-Complementation Assay for Farnesoid X receptor/SRC-1 Co-activator (AID 2283383)
Method in brief: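 HEK293T cells expressing FXR and SRC-1 fused to reporter fragments were dosed with compound for 8 h; fluorescence from the reconstituted reporter marked co-activator recruitment. Gain of signal was fitted against the DMSO baseline.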

[2] = target: Bile acid receptor (Homo sapiens) (UniProt Q96RI1); test: OT_FXR_FXRSRC1_1440: Odyssey Thera (OT) 24-hour HEK293T Protein-Complementation Assay for Farnesoid X receptor/SRC-1 Co-activator (AID 2283384)
Method in brief: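 HEK293T cells were dosed with compound and read 24 h later by fluorescence intensity from protein-fragment complementation reporting FXR/SRC-1 co-activator interaction. Gain of signal was fitted relative to DMSO negative control as baseline.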

[3] = target: Retinoic acid receptor RXR-alpha (Homo sapiens) (UniProt P19793); test: OT_NURR1_NURR1RXRa_0480: Odyssey Thera (OT) 8-hour HEK293T Protein Complementation Assay for Nurr1/retinoid X receptor (RXR) (AID 2283385)
Method in brief: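 HEK293T cells expressing Nurr1 and RXRα fused to reporter fragments were dosed with compound for 8 hours. Complex formation was read as fluorescence intensity and analysed as gain of signal against DMSO as baseline.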

[4] = target: Retinoic acid receptor RXR-alpha (Homo sapiens) (UniProt P19793); test: OT_NURR1_NURR1RXRa_1440: Odyssey Thera (OT) 24-hour HEK293T Protein Complementation Assay for Nurr1/retinoid X receptor (RXR) (AID 2283386)
Method in brief: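 HEK293T cells were dosed with compound and read 24 h later by fluorescence intensity in a protein-fragment complementation format, where Nurr1–RXRα interaction reconstitutes a split reporter. Activity was fitted as gain of signal relative to DMSO baseline.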

[5] = target: Peroxisome proliferator-activated receptor gamma (Homo sapiens) (UniProt P37231); test: OT_PPARg_PPARgSRC1_0480: Odyssey Thera (OT) 8-hour Protein-Complementation Assay for Peroxisome Proliferator-activated Receptor Gamma / SRC-1 Co-activator (AID 2283387);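 note: nuclear to cytoplasmic split Venus YFP fluorescence ratio reporting PPARg SRC-1 interaction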
Method in brief: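 Read-out: 488 nm N/C fluorescence ratio from complemented Venus YFP fragments, ≥350 cells per image, gain-of-signal fitted against DMSO baseline. Fusions of PPARg/SRC-1 with IFP1/IFP2 expressed transiently in HEK293T; compounds applied 8 h.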

[6] = target: Peroxisome proliferator-activated receptor gamma (Homo sapiens) (UniProt P37231); test: OT_PPARg_PPARgSRC1_1440: Odyssey Thera (OT) 24-hour Protein-Complementation Assay for Peroxisome Proliferator-activated Receptor Gamma/ SRC-1 Co-activator (AID 2283388);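 note: nuclear to cytoplasmic ratio of reconstituted Venus YFP fluorescence in fixed imaged cells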
Method in brief: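 Readout: nuclear-to-cytoplasmic 488 nm fluorescence ratio, ≥350 cells per image, 8 images per well, after 24 h compound exposure of HEK293T expressing PPARg/SRC-1 split-YFP fusions. Activity fitted in positive direction against DMSO.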

[7] = read-out: Tumor necrosis factor receptor superfamily member 6 (Homo sapiens) (UniProt P25445); test: LTEA_HepaRG_FAS: Life Technologies and Expression Analysis (LTEA) Assay for Fas cell surface death receptor (FAS) using HepaRG (AID 2283447; active = hit-call score of the fitted dose curve at least 0.9, where 1 is the maximum; inactive = score below 0.9); details: mRNA level, 48 h; actives raise or lower the signal
Method in brief: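 FAS transcript level was measured by TaqMan qRT-PCR against three housekeeping genes after 48 h chemical exposure. Cells were HepaRG, 0.5% DMSO vehicle, with a top concentration of 100 uM and half-log dilutions over eight points, in duplicate.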

[8] = read-out: Fatty acid synthase (Homo sapiens) (UniProt P49327); test: LTEA_HepaRG_FASN: Life Technologies and Expression Analysis (LTEA) Assay for Fatty Acid Synthase (FASN) using HepaRG (AID 2283448; active = hit-call score of the fitted dose curve at least 0.9, where 1 is the maximum; inactive = score below 0.9); details: mRNA level, 48 h; actives raise or lower the signal
Method in brief: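 Differentiated human HepaRG cells were exposed for 48 h in serum-free induction medium to eight half-log concentrations up to 100 uM in 0.5% DMSO, in duplicate. FASN mRNA was quantified by TaqMan qRT-PCR, normalized to ACTB/GAPDH/POLR2A, and fitted bidirectionally against DMSO.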

[9] = read-out: Cyclin D2 (CCND2), CCND2 (gene 894); test: LTEA_HepaRG_CCND2: Life Technologies and Expression Analysis (LTEA) Assay for Cyclin D2 (CCND2) using HepaRG (AID 2283449; active = hit-call score of the fitted dose curve at least 0.9, where 1 is the maximum; inactive = score below 0.9); details: mRNA level, 48 h; actives raise or lower the signal
Method in brief: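 Read-out is CCND2 mRNA level measured by qRT-PCR in human HepaRG liver cells and normalised to three housekeeping genes. Chemicals were applied for 48 h at up to 100 uM, with gain or loss fitted relative to 0.5% DMSO.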

[10] = read-out: Cyclin Dependent Kinase Inhibitor 1A (CDKN1A), CDKN1A (gene 1026); test: LTEA_HepaRG_CDKN1A: Life Technologies and Expression Analysis (LTEA) Assay for Cyclin Dependent Kinase Inhibitor 1A (CDKN1A) using HepaRG (AID 2283450; active = hit-call score of the fitted dose curve at least 0.9, where 1 is the maximum; inactive = score below 0.9); details: mRNA level, 48 h; actives raise or lower the signal
Method in brief: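 HepaRG, 48 h dosing, 8-pt half-log series from 100 uM top, 0.5% DMSO vehicle, duplicates. Readout: TaqMan qRT-PCR of CDKN1A transcript, housekeeping-normalized (ACTB, GAPDH, POLR2A). Up/down curve fit relative to DMSO.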

[11] = CEETOX_H295R_11DCORT: CeeTox H295R High-throughput Steroidogenesis Assay for 11-Deoxycortisol (11DCORT) (AID 2283432; active = hit-call score of the fitted dose curve at least 0.9, where 1 is the maximum; inactive = score below 0.9); details: actives raise or lower the signal
Method in brief: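 H295R cells; 10 uM forskolin prestim 48 h; compound in 0.1% DMSO 48 h; media extracted with MTBE; 11-deoxycortisol by LC-MS/MS, 7-point standard curve; gain/loss vs DMSO baseline; viability by MTT in same wells.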

[12] = CEETOX_H295R_OHPREG: CeeTox H295R High-throughput Steroidogenesis Assay for OH-Pregnenolone (OHPREG) (AID 2283434; active = hit-call score of the fitted dose curve at least 0.9, where 1 is the maximum; inactive = score below 0.9); details: actives raise or lower the signal
Method in brief: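 Hormone levels in spent medium were measured by tandem mass spectrometry following liquid-liquid extraction. Cells (H295R) had been forskolin-stimulated (10 uM, 48 h) before a 48 h chemical exposure at 0.1% DMSO, with activity fitted in both directions against DMSO.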

[13] = CEETOX_H295R_OHPROG: CeeTox H295R High-throughput Steroidogenesis Assay for OH-Progesterone (OHPROG) (AID 2283435; active = hit-call score of the fitted dose curve at least 0.9, where 1 is the maximum; inactive = score below 0.9); details: actives raise or lower the signal
Method in brief: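 H295R human adrenal cells were prestimulated 48 h with 10 uM forskolin, then exposed 48 h to test chemical (0.1% DMSO final). 17alpha-hydroxyprogesterone in medium was measured by HPLC-MS/MS after MTBE extraction; bidirectional fitting vs DMSO.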

[14] = CEETOX_H295R_CORTIC: CeeTox H295R High-throughput Steroidogenesis Assay for Corticosterone (CORTIC) (AID 2283437; active = hit-call score of the fitted dose curve at least 0.9, where 1 is the maximum; inactive = score below 0.9;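 note: corticosterone secreted into medium quantified by mass spectrometry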); details: actives raise or lower the signal
Method in brief: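 Corticosterone secreted into medium is measured by reverse-phase HPLC with tandem MS following liquid-liquid extraction. Cells are forskolin-stimulated (10 uM, 48 h) before 48 h test exposure; activity fitted in both directions against DMSO.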

[15] = CEETOX_H295R_CORTISOL: CeeTox H295R High-throughput Steroidogenesis Assay for Cortisol (AID 2283438; active = hit-call score of the fitted dose curve at least 0.9, where 1 is the maximum; inactive = score below 0.9;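 note: cortisol secreted into medium quantified by LC-MS/MS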); details: actives raise or lower the signal
Method in brief: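 H295R human adrenal cells were prestimulated 48 h with 10 uM forskolin, then exposed 48 h to test chemical (0.1% DMSO final). Medium cortisol was quantified by HPLC-MS/MS after MTBE extraction; bidirectional fitting relative to DMSO baseline.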

[16] = CEETOX_H295R_DOC: CeeTox H295R High-throughput Steroidogenesis Assay for DOC (AID 2283439; active = hit-call score of the fitted dose curve at least 0.9, where 1 is the maximum; inactive = score below 0.9); details: actives raise or lower the signal
Method in brief: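 H295R adrenal cells prestimulated 48 h with 10 uM forskolin, then exposed 48 h to test chemical (0.1% DMSO final). Medium 11-deoxycorticosterone extracted with MTBE, quantified by HPLC-MS/MS; bidirectional fit versus DMSO baseline; MTT viability in same wells.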

[17] = CEETOX_H295R_PROG: CeeTox H295R High-throughput Steroidogenesis Assay for Progesterone (PROG) (AID 2283442; active = hit-call score of the fitted dose curve at least 0.9, where 1 is the maximum; inactive = score below 0.9); details: actives raise or lower the signal
Method in brief: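 Progesterone read-out: HPLC-MS/MS on MTBE extracts of conditioned medium after 48 h chemical exposure of forskolin-primed (10 uM, 48 h) H295R cells. Gain or loss of signal was fitted relative to DMSO baseline.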

[18] = CEETOX_H295R_ESTRADIOL: CeeTox H295R High-throughput Steroidogenesis Assay for Estradiol (AID 2283440; active = hit-call score of the fitted dose curve at least 0.9, where 1 is the maximum; inactive = score below 0.9;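 note: estradiol secreted into medium quantified by LC-MS/MS after dansyl derivatisation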); details: actives raise or lower the signal
Method in brief: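 H295R, 48 h forskolin (10 uM) prestim → 48 h compound, 0.1% DMSO final. Estradiol in medium: MTBE extraction, dansyl chloride derivatization, LC-MS/MS. Fit bidirectional vs DMSO baseline; MTT viability in same wells.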

[19] = CEETOX_H295R_ESTRONE: CeeTox H295R High-throughput Steroidogenesis Assay for Estrone (AID 2283441; active = hit-call score of the fitted dose curve at least 0.9, where 1 is the maximum; inactive = score below 0.9;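 note: estrone secreted into medium measured by LC-MS/MS after dansyl derivatization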); details: actives raise or lower the signal
Method in brief: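 H295R cells; 48 h forskolin (10 uM) prestimulation; 48 h compound exposure, 0.1% DMSO final. Medium estrone: MTBE extraction, dansyl derivatization, HPLC-MS/MS. Bidirectional fit vs DMSO.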

[20] = CEETOX_H295R_ANDR: CeeTox H295R High-throughput Steroidogenesis Assay for Androstenedione (ANDR) (AID 2283436; active = hit-call score of the fitted dose curve at least 0.9, where 1 is the maximum; inactive = score below 0.9); details: actives raise or lower the signal
Method in brief: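 Read-out is androstenedione secreted into medium, measured by tandem mass spectrometry after liquid-liquid extraction. Cells were H295R, dosed for 48 h per modified OECD 456; activity fitted in both directions relative to DMSO.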

Measured: AC50

Chain of Bile acid receptor (Homo sapiens) (Q96RI1 whole entry, looked up, the tested form may be a part): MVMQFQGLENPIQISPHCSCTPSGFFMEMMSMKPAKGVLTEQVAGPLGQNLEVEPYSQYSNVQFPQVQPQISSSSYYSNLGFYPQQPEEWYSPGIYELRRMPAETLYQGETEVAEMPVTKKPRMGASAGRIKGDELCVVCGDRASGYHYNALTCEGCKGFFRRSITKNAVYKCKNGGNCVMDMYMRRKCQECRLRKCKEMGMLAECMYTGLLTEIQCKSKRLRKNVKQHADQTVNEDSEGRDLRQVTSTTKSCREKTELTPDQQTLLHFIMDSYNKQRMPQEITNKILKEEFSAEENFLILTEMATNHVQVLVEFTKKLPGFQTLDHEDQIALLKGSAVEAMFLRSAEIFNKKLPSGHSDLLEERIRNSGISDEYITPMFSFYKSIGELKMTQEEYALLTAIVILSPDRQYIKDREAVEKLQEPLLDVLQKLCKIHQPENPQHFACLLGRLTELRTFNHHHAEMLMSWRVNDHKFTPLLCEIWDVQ
Chain of Fatty acid synthase (Homo sapiens) (P49327 whole entry, looked up): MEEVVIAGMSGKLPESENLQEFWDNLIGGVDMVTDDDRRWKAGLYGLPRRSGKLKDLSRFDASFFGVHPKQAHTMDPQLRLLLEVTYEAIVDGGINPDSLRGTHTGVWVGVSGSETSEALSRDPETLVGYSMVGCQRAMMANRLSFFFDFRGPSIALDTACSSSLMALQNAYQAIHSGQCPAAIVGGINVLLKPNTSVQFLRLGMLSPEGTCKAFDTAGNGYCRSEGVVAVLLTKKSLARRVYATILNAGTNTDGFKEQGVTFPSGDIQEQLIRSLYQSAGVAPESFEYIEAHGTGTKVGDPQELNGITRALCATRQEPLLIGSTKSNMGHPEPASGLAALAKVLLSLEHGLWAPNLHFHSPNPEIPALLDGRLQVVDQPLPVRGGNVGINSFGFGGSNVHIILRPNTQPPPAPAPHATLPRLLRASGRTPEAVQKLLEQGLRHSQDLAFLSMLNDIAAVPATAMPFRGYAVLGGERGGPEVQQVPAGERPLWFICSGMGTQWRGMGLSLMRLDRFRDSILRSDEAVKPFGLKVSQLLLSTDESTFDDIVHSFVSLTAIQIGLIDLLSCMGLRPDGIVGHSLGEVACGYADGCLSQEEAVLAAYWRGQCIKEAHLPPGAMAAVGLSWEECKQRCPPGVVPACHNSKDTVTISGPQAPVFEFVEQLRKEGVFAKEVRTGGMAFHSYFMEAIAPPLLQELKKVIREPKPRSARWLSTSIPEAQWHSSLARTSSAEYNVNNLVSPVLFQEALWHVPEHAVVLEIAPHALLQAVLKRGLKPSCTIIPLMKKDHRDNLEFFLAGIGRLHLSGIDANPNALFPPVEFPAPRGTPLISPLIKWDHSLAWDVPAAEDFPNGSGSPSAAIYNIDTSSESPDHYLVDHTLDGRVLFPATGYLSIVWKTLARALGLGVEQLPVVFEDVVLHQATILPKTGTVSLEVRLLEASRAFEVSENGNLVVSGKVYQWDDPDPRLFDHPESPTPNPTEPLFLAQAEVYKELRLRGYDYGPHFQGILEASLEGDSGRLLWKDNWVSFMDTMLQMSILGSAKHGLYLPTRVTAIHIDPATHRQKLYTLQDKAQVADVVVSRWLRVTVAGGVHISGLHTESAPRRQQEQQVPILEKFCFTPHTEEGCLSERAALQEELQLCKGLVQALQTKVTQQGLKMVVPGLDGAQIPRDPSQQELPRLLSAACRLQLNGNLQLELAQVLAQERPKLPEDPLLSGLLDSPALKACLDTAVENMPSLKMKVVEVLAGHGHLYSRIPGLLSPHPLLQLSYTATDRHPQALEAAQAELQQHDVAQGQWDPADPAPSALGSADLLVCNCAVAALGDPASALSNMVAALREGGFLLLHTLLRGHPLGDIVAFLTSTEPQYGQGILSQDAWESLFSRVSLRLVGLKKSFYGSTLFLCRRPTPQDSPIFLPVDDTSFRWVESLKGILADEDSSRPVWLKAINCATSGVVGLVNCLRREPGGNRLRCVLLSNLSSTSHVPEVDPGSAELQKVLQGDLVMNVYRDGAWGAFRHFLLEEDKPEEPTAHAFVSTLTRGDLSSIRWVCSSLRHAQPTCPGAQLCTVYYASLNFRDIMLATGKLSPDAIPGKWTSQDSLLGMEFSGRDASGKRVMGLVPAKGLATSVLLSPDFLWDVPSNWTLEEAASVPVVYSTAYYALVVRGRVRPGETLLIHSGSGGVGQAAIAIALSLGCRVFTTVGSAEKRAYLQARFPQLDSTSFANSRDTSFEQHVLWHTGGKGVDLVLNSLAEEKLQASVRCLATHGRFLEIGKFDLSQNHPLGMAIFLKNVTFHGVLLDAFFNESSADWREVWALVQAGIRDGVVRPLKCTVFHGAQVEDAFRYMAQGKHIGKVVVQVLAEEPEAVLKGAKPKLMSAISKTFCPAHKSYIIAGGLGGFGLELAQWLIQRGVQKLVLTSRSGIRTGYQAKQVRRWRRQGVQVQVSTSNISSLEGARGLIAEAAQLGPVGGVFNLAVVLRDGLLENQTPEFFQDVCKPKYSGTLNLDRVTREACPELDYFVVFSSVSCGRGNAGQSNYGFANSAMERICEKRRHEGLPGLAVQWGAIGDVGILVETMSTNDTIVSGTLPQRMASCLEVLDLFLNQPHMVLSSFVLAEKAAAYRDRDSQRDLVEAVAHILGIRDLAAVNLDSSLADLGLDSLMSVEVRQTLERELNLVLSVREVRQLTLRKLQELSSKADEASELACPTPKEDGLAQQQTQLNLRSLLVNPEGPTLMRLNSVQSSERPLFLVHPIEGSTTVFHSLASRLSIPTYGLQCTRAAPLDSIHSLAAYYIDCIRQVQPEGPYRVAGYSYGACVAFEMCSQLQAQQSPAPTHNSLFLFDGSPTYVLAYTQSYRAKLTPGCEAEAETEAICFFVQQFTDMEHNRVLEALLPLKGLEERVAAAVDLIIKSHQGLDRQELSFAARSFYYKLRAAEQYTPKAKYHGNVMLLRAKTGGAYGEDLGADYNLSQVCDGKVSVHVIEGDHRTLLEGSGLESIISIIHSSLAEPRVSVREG
Chain of Peroxisome proliferator-activated receptor gamma (Homo sapiens) (P37231 whole entry, looked up, the tested form may be a part): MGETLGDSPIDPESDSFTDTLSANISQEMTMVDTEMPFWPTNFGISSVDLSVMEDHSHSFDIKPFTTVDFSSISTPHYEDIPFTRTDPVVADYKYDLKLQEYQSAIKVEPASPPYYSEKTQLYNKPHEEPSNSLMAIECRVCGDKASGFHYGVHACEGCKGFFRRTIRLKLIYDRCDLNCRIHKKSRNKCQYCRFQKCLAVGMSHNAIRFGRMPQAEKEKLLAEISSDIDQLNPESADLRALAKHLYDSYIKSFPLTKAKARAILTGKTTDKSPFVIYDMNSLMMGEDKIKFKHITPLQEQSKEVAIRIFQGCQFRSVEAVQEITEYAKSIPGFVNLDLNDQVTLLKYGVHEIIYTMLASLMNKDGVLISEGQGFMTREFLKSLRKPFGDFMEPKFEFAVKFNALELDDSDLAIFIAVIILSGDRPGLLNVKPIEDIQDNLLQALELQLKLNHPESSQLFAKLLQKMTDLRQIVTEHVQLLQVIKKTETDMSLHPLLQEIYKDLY
Chain of Retinoic acid receptor RXR-alpha (Homo sapiens) (P19793 whole entry, looked up, the tested form may be a part): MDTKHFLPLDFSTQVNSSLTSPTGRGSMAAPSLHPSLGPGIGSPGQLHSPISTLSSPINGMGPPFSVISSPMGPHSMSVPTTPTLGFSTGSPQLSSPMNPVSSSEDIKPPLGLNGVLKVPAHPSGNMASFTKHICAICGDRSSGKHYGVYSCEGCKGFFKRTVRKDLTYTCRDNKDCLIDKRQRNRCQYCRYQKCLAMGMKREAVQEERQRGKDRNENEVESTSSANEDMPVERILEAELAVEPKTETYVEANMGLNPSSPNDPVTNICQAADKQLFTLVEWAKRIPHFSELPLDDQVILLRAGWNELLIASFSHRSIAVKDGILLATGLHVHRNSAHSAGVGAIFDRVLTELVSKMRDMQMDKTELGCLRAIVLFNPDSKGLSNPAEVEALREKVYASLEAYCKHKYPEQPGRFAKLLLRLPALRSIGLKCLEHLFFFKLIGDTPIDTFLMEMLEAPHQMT

Cc1ccc(-c2c(Cl)nc(C#N)n2S(=O)(=O)N(C)C)cc1
active: [8] 9 µM | [9] 6.29 nM
inactive: [1] | [2] | [3] | [4] | [5] | [6] | [7] | [10]

C=CCC1=C(C)C(OC(=O)C2C(C=C(C)C)C2(C)C)CC1=O (configuration not stated)
active: [1] 14.9 µM | [2] 75 µM | [3] 31.2 µM and 33.1 µM | [4] 84.5 µM and 83.5 µM
inactive: [3] | [4] | [5] | [6] | [11] | [12] | [13] | [14] | [15] | [16] | [17] | [7] | [8] | [9] | [10]

CCOc1cc(Oc2ccc(C(F)(F)F)cc2Cl)ccc1[N+](=O)[O-]
active: [18] 1.78 µM | [19] 3.32 µM | [7] 14.4 µM | [8] 32 µM
not listed: [3] | [20]
inactive: all other assays above

CC(C)(C)c1ccc(CSc2cnn(C(C)(C)C)c(=O)c2Cl)cc1
active: [1] 5.14 µM | [7] 1.9 µM | [8] 24 µM | [10] 2.3 µM
inactive: [2] | [3] | [4] | [5] | [6] | [9]

CNC(=O)ON=CC(C)(C)SC
inactive: [1] | [2] | [3] | [4] | [5] | [6] | [7] | [8] | [9] | [10]

CC1=C(C(=O)Nc2ccccc2)SCCO1
active: [18] 21.2 µM | [8] 30.8 µM
inactive: all other assays above
